# Data as given in PubChem BioAssay (NCATS).
# Records with an inconclusive call do not appear. The source made the active and inactive calls. Unless noted, calls follow the shape of the full dose curve. Non-standard residues stand in square brackets, D forms with d. Residues, ends and D or L forms follow the SMILES beside them. *: point of attachment. Sta = CC(C)C[C@H](N)[C@@H](O)CC(=O)O; Isovaleryl = CC(C)CC(=O)*
# Legend:
# [1] = qHTS drug screen for cell cycle checkpoint inhibitors in PARPi-resistant BRCA-mutant ovarian cancer cell lines. (AID 1963452); details: PEO1/OlaR viability, CellTiter-Glo luminescence, 96 h, stronger effect = lower value
# Summary of the method: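 PEO1, PEO4 and PEO1/OlaR ovarian cancer cells, 600 per well, exposed 96 h at 37C to a dilution series. Viability read by CellTiter-Glo luminescence, normalized to DMSO and empty wells; activity summarized as Z-AUC.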
# [2] = biological target: Cytochrome P450 2D6 (Homo sapiens) (UniProt P10635); experiment: qHTS for inhibitors of CYP2D6 against the NCATS DSHEA and TCM libraries (AID 1919972; active = well fitted curve in the direction sought with a large enough effect; an effect the other way counts as inactive or inconclusive; also: potency is read from the fitted curve at half-maximal effect); details: CYP2D6 enzymatic inhibition, luminescence qHTS
# Cytochrome P450 2D6 (Homo sapiens), sequence (P10635 whole entry, looked up): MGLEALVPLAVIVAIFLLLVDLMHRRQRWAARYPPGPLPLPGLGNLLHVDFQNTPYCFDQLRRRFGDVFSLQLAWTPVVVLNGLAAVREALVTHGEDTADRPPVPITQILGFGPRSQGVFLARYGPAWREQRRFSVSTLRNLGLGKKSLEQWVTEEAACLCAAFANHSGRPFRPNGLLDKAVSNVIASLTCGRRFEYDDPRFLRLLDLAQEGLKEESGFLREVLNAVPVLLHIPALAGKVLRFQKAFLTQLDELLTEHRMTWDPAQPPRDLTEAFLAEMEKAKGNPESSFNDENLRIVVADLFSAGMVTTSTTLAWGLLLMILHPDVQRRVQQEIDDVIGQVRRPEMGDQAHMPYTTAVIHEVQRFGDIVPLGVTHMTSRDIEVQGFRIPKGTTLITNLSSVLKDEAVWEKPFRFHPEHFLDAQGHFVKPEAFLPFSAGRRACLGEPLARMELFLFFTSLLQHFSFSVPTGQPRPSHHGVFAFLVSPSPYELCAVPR
# Summary of the method: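 Luminescent P450-Glo read-out of CYP2D6 turnover of a luciferin substrate after NADPH-driven reaction of 30-45 min at room temperature. Compounds were first preincubated 15 min with enzyme at titrated concentrations; quinidine was the intraplate control.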
# [3] = biological target: Cytochrome P450 2C9 (Homo sapiens) (UniProt P11712); experiment: qHTS for inhibitors of CYP2C9 against the NCATS DSHEA and TCM libraries (AID 1919973; active = well fitted curve in the direction sought with a large enough effect; an effect the other way counts as inactive or inconclusive; also: potency is read from the fitted curve at half-maximal effect); details: recombinant CYP2C9 enzyme activity, luminescence
# Cytochrome P450 2C9 (Homo sapiens), sequence (P11712 whole entry, looked up): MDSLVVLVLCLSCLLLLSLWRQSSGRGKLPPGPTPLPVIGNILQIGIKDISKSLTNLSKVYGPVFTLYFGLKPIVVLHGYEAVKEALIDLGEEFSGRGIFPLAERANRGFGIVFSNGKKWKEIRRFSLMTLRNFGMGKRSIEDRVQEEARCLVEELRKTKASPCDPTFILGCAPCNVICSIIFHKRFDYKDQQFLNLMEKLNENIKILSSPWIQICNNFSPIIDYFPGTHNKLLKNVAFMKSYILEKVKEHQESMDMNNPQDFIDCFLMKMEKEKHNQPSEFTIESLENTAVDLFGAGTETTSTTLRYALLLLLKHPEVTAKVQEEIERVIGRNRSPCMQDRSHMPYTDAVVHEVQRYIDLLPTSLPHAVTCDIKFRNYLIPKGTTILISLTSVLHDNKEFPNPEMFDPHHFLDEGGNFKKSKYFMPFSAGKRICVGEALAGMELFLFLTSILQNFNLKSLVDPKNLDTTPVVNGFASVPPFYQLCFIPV
# Summary of the method: (§1)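 Luminescent P450-Glo format: compounds preincubated 15 min with enzyme and luciferin substrate, reaction run 30-45 min after NADPH regeneration solution. Intraplate controls: ketoconazole for CYP3A4 and CYP2C19, sulfaphenazole for CYP2C9.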
# [4] = biological target: Cytochrome P450 2C19 (Homo sapiens) (UniProt P33261); experiment: qHTS for inhibitors of CYP2C19 against the NCATS DSHEA and TCM libraries (AID 1919974; active = well fitted curve in the direction sought with a large enough effect; an effect the other way counts as inactive or inconclusive;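 also: luminescence from luciferin released by CYP2C19 oxidation of a pro-luciferin substrate; potency is read from the fitted curve at half-maximal effect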); details: CYP2C19 enzyme inhibition, luminescence qHTS
# Cytochrome P450 2C19 (Homo sapiens), sequence (P33261 whole entry, looked up): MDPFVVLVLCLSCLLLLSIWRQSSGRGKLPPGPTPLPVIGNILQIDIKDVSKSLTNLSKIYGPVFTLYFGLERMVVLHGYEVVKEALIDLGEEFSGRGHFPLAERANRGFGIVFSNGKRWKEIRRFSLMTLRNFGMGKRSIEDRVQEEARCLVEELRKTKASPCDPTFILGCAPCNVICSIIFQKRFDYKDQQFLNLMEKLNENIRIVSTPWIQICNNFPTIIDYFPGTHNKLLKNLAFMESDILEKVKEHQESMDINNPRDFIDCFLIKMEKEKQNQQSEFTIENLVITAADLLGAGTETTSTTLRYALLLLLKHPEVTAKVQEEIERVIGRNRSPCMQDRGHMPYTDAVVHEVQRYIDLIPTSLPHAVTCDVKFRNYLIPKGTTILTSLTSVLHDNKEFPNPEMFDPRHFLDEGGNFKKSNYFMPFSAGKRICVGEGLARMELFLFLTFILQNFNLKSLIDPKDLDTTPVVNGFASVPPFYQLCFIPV
# Summary of the method: as §1
# [5] = KB-3-1 P-gp reporter qHTS against the NCATS DSHEA and TCM libraries (AID 1919975; active = well fitted curve in the direction sought with a large enough effect; an effect the other way counts as inactive or inconclusive; also: 0% is about no effect); details: KB-3-1 parental cells, CellTiter-Glo luminescence viability, 72 h; series mostly up to 26.1 µM
# Summary of the method: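 Cell viability qHTS: 500 KB-3-1 cells/well, substances in titration, ~72 h, 37C; luminescent CellTiter-Glo read.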
# [6] = biological target: Cytochrome P450 1A2 (Homo sapiens) (UniProt P05177); experiment: qHTS for inhibitors of CYPIA2 against the NCATS DSHEA and TCM libraries (AID 1919976; active = well fitted curve in the direction sought with a large enough effect; an effect the other way counts as inactive or inconclusive; also: potency is read from the fitted curve at half-maximal effect); details: recombinant CYP1A2 enzyme activity, luminescence
# Cytochrome P450 1A2 (Homo sapiens), sequence (P05177 whole entry, looked up): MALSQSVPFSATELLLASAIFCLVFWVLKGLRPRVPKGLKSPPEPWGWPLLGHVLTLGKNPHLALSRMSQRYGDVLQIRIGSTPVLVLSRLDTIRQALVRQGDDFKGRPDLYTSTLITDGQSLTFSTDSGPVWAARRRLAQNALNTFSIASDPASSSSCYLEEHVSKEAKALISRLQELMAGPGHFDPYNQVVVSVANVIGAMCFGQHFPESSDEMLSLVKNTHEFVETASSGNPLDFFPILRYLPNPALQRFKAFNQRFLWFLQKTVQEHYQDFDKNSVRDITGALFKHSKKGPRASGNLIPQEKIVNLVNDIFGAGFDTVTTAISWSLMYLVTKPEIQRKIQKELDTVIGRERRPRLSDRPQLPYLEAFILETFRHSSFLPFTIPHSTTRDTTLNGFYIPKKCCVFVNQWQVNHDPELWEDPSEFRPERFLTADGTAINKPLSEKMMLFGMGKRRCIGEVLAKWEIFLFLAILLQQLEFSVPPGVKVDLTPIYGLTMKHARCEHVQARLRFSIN
# Summary of the method: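 Human CYP1A2 with pro-luciferin substrate (typically 100 mM KPO4), 15 min preincubation with compound, then 1x NADPH regeneration for 30-45 min at room temperature in the dark. Luciferin quantified by luciferase luminescence; furafylline intraplate control.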
# [7] = Dual reporter qHTS for agonist of Pregnane X Receptor (hPXR) against the NCATS DSHEA and TCM libraries: Fluorescence readout (AID 1920058; active = well fitted curve in the direction sought with a large enough effect; an effect the other way counts as inactive or inconclusive; also: 0% is about no effect); details: PXR dual reporter cells; series mostly up to 40 µM
# Summary of the method: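 hPXR-Luc HepG2 cells, 2000/well in charcoal-stripped serum, attached 5 h, dosed for ~24 h at 37 °C. Fluorescence read is CellTiter-Fluor viability (Ex/Em 405/540 nm); rifampicin positive, tetraoctyl ammonium bromide (92 µM) cytotoxicity controls.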
# [8] = biological target: Nuclear receptor subfamily 1 group I member 2 (Homo sapiens) (UniProt O75469); experiment: Dual reporter qHTS for agonist of Pregnane X Receptor (hPXR) against the NCATS DSHEA and TCM libraries: Luminescence readout (AID 1920059; active = well fitted curve in the direction sought with a large enough effect; an effect the other way counts as inactive or inconclusive; also: 0% is about no effect); details: hPXR dual reporter cells, luciferase luminescence agonist; series mostly up to 40 µM
# Nuclear receptor subfamily 1 group I member 2 (Homo sapiens), sequence (O75469 whole entry, looked up): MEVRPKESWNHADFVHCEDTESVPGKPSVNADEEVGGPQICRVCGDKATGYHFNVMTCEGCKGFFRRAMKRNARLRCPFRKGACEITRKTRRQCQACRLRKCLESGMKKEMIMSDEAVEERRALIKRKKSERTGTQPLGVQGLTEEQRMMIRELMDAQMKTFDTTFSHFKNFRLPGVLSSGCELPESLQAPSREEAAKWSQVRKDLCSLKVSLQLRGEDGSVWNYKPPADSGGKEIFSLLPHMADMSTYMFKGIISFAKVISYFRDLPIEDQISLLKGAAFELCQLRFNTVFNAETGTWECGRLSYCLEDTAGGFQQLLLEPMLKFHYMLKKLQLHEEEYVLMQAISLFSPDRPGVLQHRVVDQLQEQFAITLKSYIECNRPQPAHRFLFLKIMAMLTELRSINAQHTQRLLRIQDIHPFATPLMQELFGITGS
# Summary of the method: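 hPXR-LucHepG2 cells in phenol red-free DMEM with 5% charcoal-stripped FBS, 2000 cells/well, attached 5 h, then exposed 24 h at 37C to compounds; rifampicin as positive agonist control (2.8 nM–92 uM). Luciferase luminescence read.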
# [9] = biological target: Nuclear receptor subfamily 1 group I member 2 (Homo sapiens) (UniProt O75469); experiment: Dual reporter qHTS for antagonist of Pregnane X Receptor (hPXR) against the NCATS DSHEA and TCM libraries: Luminescence Readout (AID 1920060; active = well fitted curve in the direction sought with a large enough effect; an effect the other way counts as inactive or inconclusive;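 also: HepG2 cells carrying hPXR luciferase reporter stimulated with rifampicin at 2 µM; 0% is about no effect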); details: hPXR dual reporter cells, luciferase luminescence, antagonist mode; series mostly up to 40 µM
# Summary of the method: (§2)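 In antagonist mode, 2 uM rifampicin was added to hPXR-Luc HepG2 cells alongside test substances, incubated 24 h at 37 C; luminescence gave reporter activity, and CellTiter-Fluor fluorescence (405/540 nm) gave viability.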
# [10] = Dual reporter qHTS for antagonist of Pregnane X Receptor (hPXR) against the NCATS DSHEA and TCM libraries: Fluorescence Readout (AID 1920061; active = well fitted curve in the direction sought with a large enough effect; an effect the other way counts as inactive or inconclusive; also: 0% is about no effect); details: PXR dual reporter cells, antagonist mode; series mostly up to 40 µM
# Summary of the method: as §2
# [11] = measured here: PEO1 parental Z-AUC
structure (smiles),measurement,setting,value
c1ccc2[nH]c(-c3cscn3)nc2c1,Z-AUC,[1],-1.4 (inactive)
same,Z-AUC,[1]; [11],-0.204
same,Z-AUC,[1]; measured here: PEO4 Z-AUC,0.0577
CCCCN(CCCC)CCC(O)c1cc2c(Cl)cc(Cl)cc2c2cc(C(F)(F)F)ccc12 (stereo not given),Z-AUC,[1],-0.995 (inactive)
same,Z-AUC,[1]; [11],-1.16
same,Z-AUC,[1]; measured here: PEO4 Z-AUC,-0.882
Cc1ccc(S(=O)(=O)NC(=O)NN2CC3CCCC3C2)cc1 (stereo not given),Z-AUC,[1],1.31 (inactive)
same,Z-AUC,[1]; [11],0.956
same,Z-AUC,[1]; measured here: PEO4 Z-AUC,1.09
CC(=O)N1CCN(c2ccc(OC[C@H]3CO[C@](Cn4ccnc4)(c4ccc(Cl)cc4Cl)O3)cc2)CC1,Z-AUC,[1],0.477 (inactive)
same,Z-AUC,[1]; [11],0.452
same,Z-AUC,[1]; measured here: PEO4 Z-AUC,0.494
Cc1ncc([N+](=O)[O-])n1CC(C)O (stereo not given),Z-AUC,[1],0.202 (inactive)
same,Z-AUC,[1]; [11],1.06
same,Z-AUC,[1]; measured here: PEO4 Z-AUC,0.768
Clc1ccc(C(Cn2ccnc2)OCc2ccc(Sc3ccccc3)cc2)c(Cl)c1 (stereo not given),Z-AUC,[1],-1.08 (inactive)
same,Z-AUC,[1]; [11],-0.535
same,Z-AUC,[1]; measured here: PEO4 Z-AUC,-0.326
Nc1ncn([C@H]2C[C@H](O)[C@@H](CO)O2)c(=O)n1,Z-AUC,[1],1.63 (inactive)
same,Z-AUC,[1]; [11],-0.11
same,Z-AUC,[1]; measured here: PEO4 Z-AUC,-0.207
CS(=O)(=O)OCCCCOS(C)(=O)=O,Z-AUC,[1],0.989 (inactive)
same,Z-AUC,[1]; [11],0.976
same,Z-AUC,[1]; measured here: PEO4 Z-AUC,1.46
CN1CCC(=C2c3ccccc3CCc3sccc32)CC1,Z-AUC,[1],-0.614 (inactive)
same,Z-AUC,[1]; [11],-1.2
same,Z-AUC,[1]; measured here: PEO4 Z-AUC,-0.893
CCOC(=O)C1=C[C@@H](OC(CC)CC)[C@H](NC(C)=O)[C@@H](N)C1,Z-AUC,[1],0.109 (inactive)
same,Z-AUC,[1]; [11],0.666
same,Z-AUC,[1]; measured here: PEO4 Z-AUC,0.833
C[Se]CCC(N)C(=O)O (stereo not given),Z-AUC,[1],0.282 (inactive)
same,Z-AUC,[1]; [11],1.03
same,Z-AUC,[1]; measured here: PEO4 Z-AUC,1.31
O=C(O)CCNC(=O)c1ccc(N=Nc2ccc(O)c(C(=O)O)c2)cc1,Z-AUC,[1],-0.101 (inactive)
same,Z-AUC,[1]; [11],0.264
same,Z-AUC,[1]; measured here: PEO4 Z-AUC,0.361
O=C1CCc2ccc(OCCCCN3CCN(c4cccc(Cl)c4Cl)CC3)cc2N1,Z-AUC,[1],-1.31 (inactive)
same,Z-AUC,[1]; [11],-0.72
same,Z-AUC,[1]; measured here: PEO4 Z-AUC,-1.21
Cc1cc(O)c2c(c1)C(=O)c1cc(O)cc(O)c1C2=O,Potency,[2],22.4 µM (active)
same,Potency,[3],8.91 µM (active)
same,Potency,[4],22.4 µM (active)
same,outcome,[5],inactive
same,Potency,[6],8.91 µM (active)
same,outcome,[7],inactive
same,outcome,[8],inactive
same,outcome,[9],inactive
same,outcome,[10],inactive
same,Z-AUC,[1],0.333 (inactive)
same,Z-AUC,[1]; [11],0.799
same,Z-AUC,[1]; measured here: PEO4 Z-AUC,0.55
CCOc1cc(CC(=O)N[C@@H](CC(C)C)c2ccccc2N2CCCCC2)ccc1C(=O)O,Z-AUC,[1],0.686 (inactive)
same,Z-AUC,[1]; [11],0.341
same,Z-AUC,[1]; measured here: PEO4 Z-AUC,0.628
CCCCC(CC)COC(=O)C(C#N)=C(c1ccccc1)c1ccccc1 (stereo not given),Z-AUC,[1],0.188 (inactive)
same,Z-AUC,[1]; [11],-0.152
same,Z-AUC,[1]; measured here: PEO4 Z-AUC,0.0622
CNC[C@H](O)c1ccc(O)c(O)c1,Z-AUC,[1],0.904 (inactive)
same,Z-AUC,[1]; [11],1.34
same,Z-AUC,[1]; measured here: PEO4 Z-AUC,1.03
COc1cc2c(cc1OC)C1CC(=O)C(CC(C)C)CN1CC2 (stereo not given),Z-AUC,[1],0.0378 (inactive)
same,Z-AUC,[1]; [11],0.296
same,Z-AUC,[1]; measured here: PEO4 Z-AUC,0.889
COc1cc(OC)c(C(=O)CCCN2CCCC2)c(OC)c1,Z-AUC,[1],1.29 (inactive)
same,Z-AUC,[1]; [11],0.91
same,Z-AUC,[1]; measured here: PEO4 Z-AUC,0.794
C[C@@H](c1ncncc1F)[C@](O)(Cn1cncn1)c1ccc(F)cc1F,Z-AUC,[1],-0.415 (inactive)
same,Z-AUC,[1]; [11],1.15
same,Z-AUC,[1]; measured here: PEO4 Z-AUC,0.481
Cc1cc2cc3c(C)cc(=O)oc3c(C)c2o1,Z-AUC,[1],0.166 (inactive)
same,Z-AUC,[1]; [11],0.892
same,Z-AUC,[1]; measured here: PEO4 Z-AUC,0.841
O=C1NC(=O)C(c2ccccc2[N+](=O)[O-])=C1Nc1ccc(O)c(Cl)c1,Z-AUC,[1],0.891 (inactive)
same,Z-AUC,[1]; [11],0.49
same,Z-AUC,[1]; measured here: PEO4 Z-AUC,0.349
Cc1c(C(=O)NN2CCCCC2)nn(-c2ccc(Cl)cc2Cl)c1-c1ccc(Cl)cc1,Z-AUC,[1],-1.52 (inactive)
same,Z-AUC,[1]; [11],-0.747
same,Z-AUC,[1]; measured here: PEO4 Z-AUC,-0.695
O=C1c2ccccc2-c2n[nH]c3cccc1c23,Z-AUC,[1],0.0207 (inactive)
same,Z-AUC,[1]; [11],-0.118
same,Z-AUC,[1]; measured here: PEO4 Z-AUC,0.208
NNc1nncc2ccccc12,Z-AUC,[1],0.571 (inactive)
same,Z-AUC,[1]; [11],0.709
same,Z-AUC,[1]; measured here: PEO4 Z-AUC,0.892
C[C@H](Cc1ccc(O)c(O)c1)[C@@H](C)Cc1ccc(O)c(O)c1,Z-AUC,[1],1.18 (inactive)
same,Z-AUC,[1]; [11],0.707
same,Z-AUC,[1]; measured here: PEO4 Z-AUC,0.729
Cc1ccc(NC(=O)c2ccc(CN3CCN(C)CC3)cc2)cc1Nc1nccc(-c2cccnc2)n1,Z-AUC,[1],-0.776 (inactive)
same,Z-AUC,[1]; [11],-0.808
same,Z-AUC,[1]; measured here: PEO4 Z-AUC,-0.886
O=C(NOCC1CC1)c1ccc(F)c(F)c1Nc1ccc(I)cc1Cl,Z-AUC,[1],0.682 (inactive)
same,Z-AUC,[1]; [11],-0.295
same,Z-AUC,[1]; measured here: PEO4 Z-AUC,0.149
COc1ccccc1N1CCN(CCN(C(=O)C2CCCCC2)c2ccccn2)CC1,Z-AUC,[1],0.61 (inactive)
same,Z-AUC,[1]; [11],0.37
same,Z-AUC,[1]; measured here: PEO4 Z-AUC,0.876
CC(C)CC(=O)N[C@H](C(=O)N[C@H](C(=O)N[C@@H](CC(C)C)[C@@H](O)CC(=O)N[C@@H](C)C(=O)N[C@@H](CC(C)C)[C@@H](O)CC(=O)O)C(C)C)C(C)C (Isovaleryl-VV[Sta]A[Sta]-OH),Z-AUC,[1],0.839 (inactive)
same,Z-AUC,[1]; [11],0.464
same,Z-AUC,[1]; measured here: PEO4 Z-AUC,0.507
CC(C)[C@H](N)C(=O)OCCOCn1cnc2c(=O)[nH]c(N)nc21,Z-AUC,[1],1.05 (inactive)
same,Z-AUC,[1]; [11],0.583
same,Z-AUC,[1]; measured here: PEO4 Z-AUC,0.722
CN(C)C(=O)[C@H](O)[C@H](Cc1ccccc1)NC(=O)c1cc2cc(Cl)ccc2[nH]1,Z-AUC,[1],-0.181 (inactive)
same,Z-AUC,[1]; [11],0.139
same,Z-AUC,[1]; measured here: PEO4 Z-AUC,-0.0271
